# In PubChem BioAssay (NCI):
# Compounds without any hit were thinned out: in the full panel of roughly 83,000, 20% have a hit.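 Activity criterion: percent growth below 10, measured after cells in 96-well plates were exposed to a single compound concentration for 48 hours.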 Unmarked numbers belong to inactive results. Activity calls are given as the source filed them.
# Test system: CAKI-1 renal
# Assay: NCI-60 one-dose screen, 48 h (100 = growth as untreated, 0 = no growth, -100 = all killed)
# Details: 10 µM unless noted
# Procedure: Growth inhibition of the CAKI-1 human tumor cell line is measured as a screen for anti-cancer activity. Cells are grown in 96 well plates and exposed to the test compound for 48 hours. Compounds are tested at a single concentration, which is 10^-5 M for most compounds. The reported endpoint is percent growth (GI% or GIPRCNT), where numbers from 0 - 100% represent growth inhibition, and numbers from -100% - 0 represent cell death. For example, a value of 40 represents 60% growth inhibition. A value of 0 means no net growth occurred over the course of the experiment. A value of -40 indicates 40% of cells at the beginning of the experiment died by the end of the experiment. A value of -100 means all cells are dead at the end of the experiment.
# NCI-60 Human Tumor Cell Lines Screen was performed using the standard one-dose NCI protocol, which is described in more detail at https://dtp.cancer.gov/discovery_development/nci-60/default.htm.
# Compounds with GIPRCNT values below 10 were considered active. Activity score was based on GIPRCNT using the following formula: […]
# Score is 0 for GIPRCNT values of 100 or above, 50 for GIPRCNT values of 0, and 100 for GIPRCNT values of -100.
row,SMILES,growth
1,c1cn2c(ccc3nc(-c4cn[nH]c4)c4c(c32)CCCC4)n1,16.5%
2,CCC(CC)N1C(=O)/C(=c2\sc3n(c2=O)NC2C(N=3)N(CC)C(=O)N2CC)c2ccccc21 (stereo not given),50.8%
3,NC(N)=Nc1ccc(Oc2cccc(Nc3ccc(Cl)c(C(F)(F)F)c3)c2)cc1,39.8%
4,CC1=CC(=O)C2=C(C)CC(OC(=O)CCc3ccccc3)[C@@H]3[C@H](OC(=O)[C@@H]3C)[C@@H]12 (stereo not given in full),86.1%
5,Nc1ncc(-c2ccc3ncnc(N4CCc5cc(F)c(Cl)cc54)c3c2)cn1,-9.07% (active)
6,NS(=O)(=O)c1ccc(Nc2nc(N/N=C/c3ccccn3)nc(Nc3ccccc3)n2)cc1,-25.3% (active)
7,CN1CCN(c2nc(-c3csc(-c4ccccc4)n3)cc3ccccc23)CC1,21.2%
8,C#Cc1ccc(C(=O)NCc2ccc(/C=C/C(=O)c3nccn3C)cc2)cc1,43.2%
9,O=C(CSc1nc2ccccc2c(=O)n1-c1ccccc1)Nc1ccc(-c2nc3ccc([N+](=O)[O-])cc3[nH]2)cc1,78.2%
10,CC(c1ccccc1)N1CSc2nc3ncncc3n2C1 (stereo not given),27.2%
11,Nc1nc(N)c2c(n1)NC(c1ccc(C(F)(F)F)cc1)CC(c1ccc(Nc3nc(NCCO)nc(N4CCOCC4)n3)cc1)=N2 (stereo not given),79.7%
12,CS(=O)(=O)Nc1cc(-c2ccc3ncc(C#N)c(Nc4cccc(Cl)c4F)c3c2)cnc1Cl,-5.21% (active)
13,COc1cc2c(cc1OC)C(Sc1ccc(F)cc1)c1c(nc(N)c(C#N)c1N)O2 (stereo not given),-58.4% (active)
14,NC(N)=Nc1ccc(Oc2cccc(Nc3ccc(Br)c(C(F)(F)F)c3)c2)cc1,39.8%
15,Cn1cc(-c2nnc(N)nc2-c2c[nH]c3ccc(F)cc23)c2cc(F)ccc21,76.4%
16,CC1=NC2=NN3C(=NN2C(c2ccccc2)=C1)N=NC(c1ccc(Br)cc1)=C3c1ccc(Br)cc1,95.7%
17,CCc1cccc2c3c(sc12)C(c1ccc(Cl)cc1)C(C#N)=C(/N=C/c1ccc(Cl)cc1)O3 (stereo not given),37.5%
18,Cc1[nH]c(C(=O)Nc2ccccc2OCc2cccc(C(=O)N3CCC[C@@H](N)C3)c2)c(Cl)c1Cl,-92.8% (active)
19,CC(C)(C)c1ccc(C(=O)Nc2nc3ccc(O)cc3s2)cc1,15.1%
20,COC(=O)C(Cc1ccccc1)Nc1nc(NC(Cc2ccccc2)C(=O)OC)nc(N2CCOCC2)n1 (stereo not given),86.8%

row,SMILES,growth
1,CCCCCCCn1cc2c(N[C@H](C)c3ccccc3)ncnc2n1,88.2%
2,CCCn1cnc2c(c1=N)C(c1ccc(OC)cc1)c1sc3c(C)cccc3c1O2 (stereo not given),25.8%
3,Fc1ccc(-c2cc3nc(C(Cl)Cl)nc(-c4ccc(F)cc4)n3n2)cc1,-18.3% (active)
4,N#Cc1cccc(/C(N)=N/C(N)=N/c2nc3ccccc3s2)c1,34%
5,Cc1cccc(/C=C/C(=O)Nc2ncc(Cc3cccc(C)c3)s2)c1,25.3%
6,CCc1cccc(NC(=O)CNc2cc(S(=O)(=O)N(C)C)cc(C)c2C)c1,50.5%
7,CN1c2ccccc2Sc2cc(C=C(C#N)C#N)ccc21,91.8%
8,NS(=O)(=O)c1ccc(-n2cc(CN3CCNCC3)nn2)cc1,95.9%
9,Cc1nc(-c2ccccc2O)ccc1C(=O)N=Nc1c(O)[nH]c2ccc(Br)cc12,84.6%
10,Cc1cc(C)c2sc(=O)n(Cc3nnc(SCCC(=O)O)o3)c2n1,89.5%
11,O=S(=O)(Oc1ccc(-c2nnc(Nc3ccccc3)s2)cc1)C(F)(F)C(F)(F)C(F)(F)C(F)(F)C(F)(F)C(F)(F)F,92.7%
12,COc1c(N2CC3CCCNC3C2)c(F)cc2c(=O)c(C(=O)N/N=C/c3ccc(F)cc3)cn(C3CC3)c12 (stereo not given),87.7%
13,COc1c(N2CC3CCCNC3C2)c(F)cc2c(=O)c(C(=O)N/N=C/c3c[nH]c4ccccc34)cn(C3CC3)c12 (stereo not given),98.7%
14,O=C1C(c2ccccc2)=C(N2CCc3ccccc32)OC1(Cl)Cl,4.78% (active)
15,O=c1[nH]c(Sc2sc3ccc(Cl)cc3c2CBr)nc(=S)[nH]1,13.7%
16,COc1ccc(OC)c(-c2nc(SCC(=O)c3ccc(Br)cc3)nc(Nc3ccc(S(N)(=O)=O)cc3)c2C#N)c1,34.4%
17,COc1ccc2[nH]cc(/C=N/Nc3nc4ccccc4s3)c2c1,41.3%
18,NC(=O)c1c(NC(=O)c2ccccc2C(F)(F)F)sc2c1CCC(=O)C2,-2.3% (active)
19,CC(=O)C1=C(C)NC(NN)=NC1c1cccc(Cl)c1 (stereo not given),91%
20,COc1ccc([C@H]2[C@H](O)C(=O)N2c2cc(OC)c(OC)c(OC)c2)cc1F,29.6%
